IL1B secr inh – blocks inflammasome-driven IL-1 beta release; THP-1 LPS/ATP IL-1B secretion, AlphaLISA, 16 h; stronger effect = lower value; activity change, % at 57.5 µM; AID 743279; 4.7% of 360,000 active; in the data active means activity change below about -50%; inconclusive means mostly about -30% to -49%
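Secreted IL-1B measured by AlphaLISA bead assay after 16 h compound exposure of THP-1 cells; compounds (final up to 57.5 uM) added 1 h before LPS (250 ng/mL) and ATP (1.25 mM) stimulation; lower signal means less secretion.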
TDP1 cell noCPT – qHTS for Inhibitors of human tyrosyl-DNA phosphodiesterase 1 (TDP1): qHTS in cells in absence of CPT; Potency, µM (titrated, usually from 46.2 µM), inactives show at the highest dose activity change, negative = growth inhibition, actives largely listed as inhibitors; DT40 Tdp1-/- hTDP1 cells, no CPT, ATP luminescence, 48 h; AID 686978, 2013; 15% of 420,000 active; further: potency means the concentration at half of the fitted maximal effect; nearly all actives have a fitted effect of over 55% in size
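Stably hTDP1-transfected Tdp1-null chicken DT40 cells were treated with library compounds minus camptothecin and grown for at least 48 hr at 37 °C, after which cellular ATP was quantified by luminescence.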
DT40 TDP1 CPT – DT40-hTDP1 cell growth loss with CPT; chicken DT40 Tdp1-/-;hTDP1 cells + 20 nM CPT, ATP luminescence, 48 h; Potency, µM (titrated, usually from 46.2 µM), for inactives: at the highest dose activity change, negative = growth inhibition, hits mostly inhibitors; 12% of 420,000 active; further: potency means the concentration at half of the fitted maximal effect; nearly all actives have a fitted effect of over 55% in size
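Chicken DT40 Tdp1-/- cells complemented with human TDP1, 400 cells/well, exposed to compounds plus 20 nM camptothecin for at least 48 h at 37 C; viability read as ATP content by CellTiter-Glo luminescence.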
HT1080 IDH1KD tx – toxicity to HT-1080 IDH1 knockdown cells (counter line); Potency, µM (series often up to 46.1 µM), for inactives: top-dose activity, negative = toxicity, actives largely listed as cytotoxic; AID 686971; HT-1080 IDH1 knockdown viability, ATP luminescence, 48 h; 2% of 360,000 active;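 further: potency means the concentration at half of the fitted maximal effect; 0% = DMSO wells and -100% = cell-free medium wells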
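In this qHTS, HT-1080 cells depleted of IDH1 are exposed for 48 h at 37 °C to compound titrations. Toxicity is scored from CellTiter-Glo luminescence, with DMSO as full viability and medium alone as none.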
HT1080-NT tox – kills 2HG-producing HT-1080-NT fibrosarcoma cells; HT-1080-NT fibrosarcoma viability, CellTiter-Glo ATP luminescence, 48 h; Potency, µM (titrated, usually from 46.1 µM), without a hit: at the highest dose activity, negative = less viability, actives largely listed as cytotoxic; 1.6% of 360,000 active; AID 686970;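 further: NT is the 2HG producing partner of a matched IDH1 knockdown line; potency means the concentration at half of the fitted maximal effect; 0% = DMSO-treated cells and -100% = media-only wells without cells; nearly all actives have a fitted effect of over 55% in size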
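Read-out is CellTiter-Glo luminescence after 10 minutes at room temperature, following 48 hours' compound treatment of HT-1080-NT cells (750 cells/well, RPMI, 5% FBS, 37 degrees C).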
The depositor's hits bear a star; ? = inconclusive; . = no result given; [ ] = another dose, or the depositor's remark. Rows were chosen to be rich in hits. Some 19% of all compounds tested hit in one or more screens of this group. Unless noted, the call rests on the fitted dose curve; in most records, active means well fitted curve in the direction sought with a large enough effect; inconclusive means small, poorly fitted or top-dose-only effect, or another doubt; inactive means no such curve, though single readings can be large; an effect the other way counts as inactive or inconclusive. Unless noted, on the % scale 0 is the no-effect control and ±100 the full control effect.

SMILES	IL1B secr inh	TDP1 cell noCPT	DT40 TDP1 CPT	HT1080 IDH1KD tx	HT1080-NT tox
O=C(Nc1cc(Cl)cc(Cl)c1)C(c1ccccc1)N1CCCCC1 (centres undefined)	?	?	20.6µM*	-22.9%	-2.9%
CS(=O)(=O)N1CCN(C(=O)c2cc(-c3cccnc3)nc3ccc(Br)cc23)CC1	61.0	9.2µM*	-4.1%	-12.5%	-3.6%
O=C(Nc1ccc(N2CCN(C(=O)c3ccccc3)CC2)c(Cl)c1)c1ccc(Br)o1	-100.7*	20.6µM*	23.1µM*	?	7.08µM*
Cc1cccc(Cn2cc3c(=O)n(CC(=O)Nc4cccc(C)c4C)nc-3c3cc(F)ccc32)c1	.	-24.9%	-1.9%	.	.
COc1nn(CC(=O)N2N=C(C)CC2(O)C(F)(F)F)cc1[N+](=O)[O-] (centres undefined)	8.6	-4.3%	-20.4%	4.8%	0.7%
COc1ccccc1CC(=O)N1CCN(c2cccc(Cl)c2)CC1	-7.5	-27.9%	-12.7%	8.6%	8.9%
COc1cc(CCC(=O)OCC(=O)Nc2ccc(F)c(F)c2)cc(OC)c1OC	6.9	-11.1%	-4.2%	-3.2%	-1.4%
CNS(=O)(=O)c1cccc(C(=O)OCC(=O)c2cc(C)n(-c3ccc4c(c3)OCO4)c2C)c1	9.6	-28.7%	-11.3%	-9.8%	-4.7%
O=c1c2cc(NC(=S)NC3CCCCC3)ccc2nc2n1CCCCC2	?	?	18.4µM*	-12.8%	-15.8%
CCN(CC)c1nc(C(N)=O)cc(-c2ccccc2)n1	-72.9*	-18.6%	-5.5%	?	-23.5%
CC(C)NC1=C(Cl)C(=O)c2ccccc2C1=O	-2.9	?	18.4µM*	7.08µM*	?
CN1C(=O)N(CC(=O)Nc2sccc2C(N)=O)C(=O)C12CCCCC2	4.9	-14.9%	-10.2%	-2.4%	-3.0%
COC(=O)C1(Cc2ccccc2)NC(c2ccc(F)cc2)C2C(=O)N(C)C(=O)C21 (centres undefined)	11.6	?	-15.1%	9.8%	3.2%
CC(C)(C)S(=O)(=O)N1C[C@H]2CC/C=C\C/C=C\2[C@@H]1CCO	24.3	13µM*	20.6µM*	0.6%	7.0%
CC(C)C[C@H]1CN([C@@H](Cc2ccccc2)CN2CCC[C@H]2CN2C(=O)C(=O)NC[C@@H]2Cc2ccc(O)cc2)C(=O)C(=O)N1CC1CCCCC1	-94.1*	?	?	?	?
O=C(NNC(=O)c1ccccc1OCc1ccccc1)c1ccccc1O	142.6	3.66µM*	5.8µM*	?	-26.9%
O=C(CN1C(=O)c2ccccc2C1=O)Nc1ccc(S(=O)(=O)N2CCOCC2)cc1	-4.6	-20.4%	8.7%	13.8%	?
CCN(CC)CCCNC1=C(Cl)C(=O)c2ccccc2C1=O	-110.0*	4.11µM*	3.26µM*	20.6µM*	?
Oc1ccc(C[C@H]2CNCCN2CCC23CC4CC(CC(C4)C2)C3)cc1	?	16.4µM*	18.4µM*	?	16.4µM*
CCOc1c(Cl)cc(CNCC(C)C)cc1OC	4.4	-20.4%	-0.7%	-2.1%	-4.7%
CCOC(=O)c1ccc(NC(=S)N2CCSC2c2ccc(Cl)cc2)cc1 (centres undefined)	18.8	16.4µM*	?	-23.3%	-9.4%
Fc1ccc(CNc2ncnc3c2cnn3-c2ccccc2)cc1	-8.6	?	?	-28.7%	?
CC1(c2ccccc2)CC(C)(C)N2C(=O)Cc3cccc1c32 (centres undefined)	48.0	?	?	-19.2%	0.0%
Cc1ccc(/C=N/NC(=O)c2cccs2)cc1[N+](=O)[O-]	-1.9	16.4µM*	11.6µM*	16.1%	15.9%
Cc1cc(C=C2C(=O)c3ccccc3C2=O)c(C)n1-c1ccc(C(=O)O)cc1	-56.0*	-16.5%	-12.8%	4.6%	-0.1%
SMILES	IL1B secr inh	TDP1 cell noCPT	DT40 TDP1 CPT	HT1080 IDH1KD tx	HT1080-NT tox
COCCn1c(=N)c(S(=O)(=O)c2ccc(Br)cc2)cc2c(=O)n3ccccc3nc21	3.1	20.6µM*	?	10.1%	5.5%
CC(C)(O)C#Cc1ccc(CN2CCCC(CO)(Cc3cccc(Cl)c3)C2)cc1 (centres undefined)	-3.0	14.6µM*	14.6µM*	-24.1%	-24.1%
CCCCCCSc1ccc([C@H]2N[C@@](CC(C)C)(C(=O)OC)[C@H]3C(=O)N(C)C(=O)[C@@H]23)cc1	?	?	?	-7.9%	-13.5%
Cc1c(C(=O)NC2CCCCC2)sc2ncnc(NCCN(C)C)c12	.	-1.9%	-0.5%	.	.
O=C(CSc1nnc2c(n1)[nH]c1ccccc12)Nc1ccc(N2CCOCC2)cc1	48.1	?	?	-2.7%	3.5%
CC(C)Oc1ccc(C(=O)NCc2cccs2)cc1	-18.6	?	?	-3.1%	-6.1%
CC1CCN(C(=O)Cn2cc(SCC(=O)Nc3ccccc3)c3ccccc32)CC1	.	-3.2%	-11.3%	.	.
Cc1cnc(-n2ncc(C(=O)N(C)CCc3ccccn3)c2-c2cccs2)nc1-c1ccc(F)cc1	.	11.6µM*	-14.3%[9.04 µM]	.	.
O=C(CN1C(=O)CSc2ccc(S(=O)(=O)N3CCOCC3)cc21)NCCc1ccccc1	-13.4	-7.8%	4.3%	0.9%	-2.0%
COc1ccc(Cl)cc1N1C(=NC(=O)C2CCCCC2)SC2CS(=O)(=O)CC21 (centres undefined)	-0.6	7.9%	-11.5%	6.9%	12.9%
CCC1Nc2ncnc(N3CCc4ccccc4C3)c2N(Cc2ccc(Br)cc2)C1=O (centres undefined)	-94.9*	?	?	?	?
CCOc1ccc(-c2noc(CCC(=O)NC3CCCCC3)n2)cc1OC	-20.5	-12.9%	1.6%	9.8%	6.5%
Cn1c(NC(=S)Nc2ccccc2)nc2ccccc21	-1.8	1.64µM*	1.64µM*	-10.0%	-0.2%
Cn1cnc([N+](=O)[O-])c1S(=O)(=O)Oc1ccccc1	-93.8*	1.03µM*	0.651µM*	23.1µM*	?
CCN1CCN(c2c(/C=C3\SC(=S)N(Cc4ccco4)C3=O)c(C)c(C#N)c(=O)n2C)CC1	122.8	14.6µM*	?	?	16.4µM*
Cc1ccc(C)c(S(=O)(=O)N2CCCC2CNC(=O)C(=O)Nc2ccccc2)c1 (centres undefined)	0.0	?	-27.8%	-5.2%	-7.4%
O=C(c1ccc2c(c1)N(Cc1ccccc1)C(=O)c1ccccc1S2(=O)=O)N1CCN(Cc2ccccc2)CC1	.	7.31µM*	10.3µM*	.	.
CCOC(=O)c1c(C)[nH]c(C)c1C(=O)COC(=O)[C@@H]1CCCN1S(=O)(=O)c1ccc(Cl)cc1	-4.8	13µM*	14.6µM*	8.8%	-2.8%[9.24 µM]
CCN(CC)C(=O)c1ccc2nc(-c3ccccc3)c(-c3ccccc3)nc2c1	-2.9	20.6µM*	?	9.3%	5.4%
COCOCCn1cc(CN2CCS(=O)(=O)N(Cc3ccc(-c4ccc(C)cc4)cc3)C(C)C2=O)nn1 (centres undefined)	31.6	14.6µM*	?	-12.5%	-12.1%

Assay outcomes deposited in PubChem by National Center for Advancing Translational Sciences (NCATS).
